Counter-ions that a name gives are not always drawn.
Key:
Settings in all cases: 10 µM; exposure time 6 h
[1] = test system: Danio rerio larvae (5 dpf); experiment: difference in excitability vs DMSO (percentage points); higher = more excitable than DMSO
Method in brief: (§1)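 Wild-type 5 dpf zebrafish larvae in 96-well plates were given 100 µL egg water containing library compound at 10 µM final for 6 h. After 3 h of exposure, plates at 28.5 ℃ were photographed every 6 s during a 3-h programme of moving lines and 100 ms, 400Hz tones. Z-LaP Tracker (a DeepLabCut model) quantified each behaviour, averaged over 48 larvae per compound. Values are the compound mean minus the DMSO-vehicle control, in percentage points.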

[2] = test system: Danio rerio larvae (5 dpf); experiment: difference in startle response vs DMSO (percentage points); higher = stronger startle than DMSO
Method in brief: as §1

[3] = test system: Danio rerio larvae (5 dpf); experiment: difference in activity during first hour vs DMSO (percentage points); higher = more activity than DMSO
Method in brief: as §1

[4] = test system: Danio rerio larvae (5 dpf); experiment: difference in habituation to acoustic stimuli vs DMSO (percentage points); higher = more habituation than DMSO
Method in brief: as §1

[5] = test system: Danio rerio larvae (5 dpf); experiment: difference in combined optomotor response to red, green and blue moving lines vs DMSO (percentage points); higher = stronger optomotor response than DMSO
Method in brief: as §1

Structure (SMILES) | difference in excitability [1] | difference in startle response [2] | difference in activity during first hour [3] | difference in habituation to acoustic stimuli [4] | difference [5]
CN/C(=N\CCSCc1nc[nH]c1C)NC#N [Cimetidine] | -1.49 | 2.86 | 11.1 | 4.18 | 8.46
CC(=O)O[C@]1(C(C)=O)CC[C@H]2[C@@H]3CCC4=CC(=O)CCC4=C3[C@@H](c3ccc(N(C)C)cc3)C[C@@]21C [Ulipristal Acetate] | 4.89 | -8.5 | -5.48 | 5.46 | -10.6
CN1CCN(C2=Nc3cc(Cl)ccc3Nc3ccccc32)CC1 [Clozapine] | 9.35 | -11.3 | 37.7 | -6.72 | 5.08
OCCOCCN1CCN(C2=Nc3ccccc3Sc3ccccc32)CC1 [Quetiapine (hemifumarate)] | -1.54 | -3.79 | 16.8 | -4.99 | 10.6
C[C@H](CCC(=O)O)[C@H]1CC[C@H]2[C@@H]3CC[C@@H]4C[C@H](O)CC[C@]4(C)[C@H]3C[C@H](O)[C@]12C [Deoxycholic Acid] | 13.1 | -0.179 | 23.8 | 3.17 | 0.759
Cc1oncc1C(=O)Nc1ccc(C(F)(F)F)cc1 [Leflunomide] | 20.4 | -4.19 | 4.33 | -10.8 | 2.2
Cc1c(C(=O)Nc2ccc(N3C[C@@H](C)O[C@@H](C)C3)nc2)cccc1-c1ccc(OC(F)(F)F)cc1 [LDE225 (phosphate)] | 13 | -4.4 | -2.84 | -4.9 | 3.16
CCOC(=O)[C@H](CCc1ccccc1)N[C@@H](C)C(=O)N1[C@H](C(=O)O)C[C@@H]2CCC[C@@H]21 [Ramipril] | -5.85 | -2.41 | 5.42 | -0.379 | 7.67
CC[C@@H]1/C=C(\C)C[C@H](C)C[C@H](OC)[C@H]2O[C@@](O)(C(=O)C(=O)N3CCCC[C@H]3C(=O)O[C@H](/C(C)=C/[C@@H]3CC[C@H](Cl)[C@H](OC)C3)[C@H](C)[C@@H](O)CC1=O)[C@H](C)C[C@@H]2OC [Pimecrolimus] | 12 | -9.07 | 23 | -1.18 | -12.6
CN(C)CCOC(c1ccccc1)c1ccccc1 [Diphenhydramine (hydrochloride)] | -0.341 | 0.108 | -10.6 | -3.37 | 3.89
C=C1/C(=C\C=C2/CCC[C@]3(C)[C@@H]([C@H](C)/C=C/[C@H](C)C(C)C)CC[C@@H]23)C[C@@H](O)C[C@@H]1O [1-hydroxy Vitamin D2] | 1.72 | -1.97 | 2.97 | 0.874 | 6.19
CCCCNc1ccc(C(=O)OCCOCCOCCOCCOCCOCCOCCOCCOCCOC)cc1 [Benzonatate] | 6.12 | 1.4 | -1.8 | 6.2 | -0.0866
COC(=O)c1ccc2c(c1)NC(=O)/C2=C(\Nc1ccc(N(C)C(=O)CN2CCN(C)CC2)cc1)c1ccccc1 | 16.7 | -5.51 | -11.1 | 1.6 | 3.92
CC(=O)OCC(=O)[C@@]1(O)CC[C@H]2[C@@H]3CCC4=CC(=O)CC[C@]4(C)[C@H]3C(=O)C[C@@]21C [Cortisone Acetate] | 2.07 | -1.29 | 1.26 | 3.11 | -0.38
CC1=C(C/C=C(\C)CCC[C@H](C)CCC[C@H](C)CCCC(C)C)C(=O)c2ccccc2C1=O [Vitamin K1] | -4.97 | 1.27 | 12.1 | -1.08 | 6.58
CC[C@H](C)C[C@H](C)CCCCCCCCC(=O)N[C@H]1C[C@@H](O)[C@@H](NCCN)NC(=O)[C@@H]2[C@@H](O)CCN2C(=O)[C@H]([C@H](O)CCN)NC(=O)[C@H]([C@H](O)[C@@H](O)c2ccc(O)cc2)NC(=O)[C@@H]2C[C@@H](O)CN2C(=O)[C@H]([C@@H](C)O)NC1=O [Caspofungin (acetate)] | 12.4 | -1.41 | -14 | -0.0911 | -8.06
Cc1cccc(C)c1OCC(=O)N[C@@H](Cc1ccccc1)[C@@H](O)C[C@H](Cc1ccccc1)NC(=O)[C@H](C(C)C)N1CCCNC1=O [Lopinavir] | 10.5 | -2.95 | -0.504 | -4.82 | -0.255
Brc1c(NC2=NCCN2)ccc2nccnc12 [Brimonidine (tartrate)] | -0.928 | -0.293 | -14.2 | 3.89 | 10.9
CCCCCCCCCCCCCCCCCCCCCCO [Docosanol] | 3.23 | 1.61 | -0.528 | -2.06 | 0.854
N[C@H](C(=O)O)[C@H](O)c1ccc(O)c(O)c1 [Droxidopa] | 0.975 | 0.64 | 3.89 | 5.02 | 2.12
O=c1[nH]cnc2c1ncn2[C@H]1CC[C@@H](CO)O1 [Didanosine] | 1.69 | -3.05 | 4.04 | -1.02 | 4.2
CS(=O)(=O)CCNCc1ccc(-c2ccc3ncnc(Nc4ccc(OCc5cccc(F)c5)c(Cl)c4)c3c2)o1 [Lapatinib] | -0.459 | 0.335 | -8.64 | -0.929 | 1.37

Structure (SMILES) | difference in excitability [1] | difference in startle response [2] | difference in activity during first hour [3] | difference in habituation to acoustic stimuli [4] | difference [5]
CC(=O)OCC(=O)[C@@]12OC(C)(C)O[C@@H]1C[C@H]1[C@@H]3C[C@H](F)C4=CC(=O)C=C[C@]4(C)[C@@]3(F)[C@@H](O)C[C@@]12C [Fluocinonide] | 0.338 | 2.99 | -1.35 | -2.83 | 0.257
CC[C@H](C)[C@@H]1NC(=O)[C@H](Cc2ccc(O)cc2)NC(=O)[C@@H](N)CSSC[C@@H](C(=O)N2CCC[C@H]2C(=O)N[C@@H](CC(C)C)C(=O)NCC(N)=O)NC(=O)[C@H](CC(N)=O)NC(=O)[C@H](CCC(N)=O)NC1=O [Oxytocin (acetate)] | -2.14 | 1 | -5.61 | 2.03 | 4.29
O=C(O)CCCc1ccccc1 [Sodium 4-Phenylbutyrate] | -1.36 | 2.31 | -3.38 | 1.43 | 5.24
CCc1cccc2c3c([nH]c12)C(CC)(CC(=O)O)OCC3 (stereo not given) [Etodolac] | -4.84 | 7.75 | 13.6 | 4.08 | 3.56
Cc1ccc(C(=O)c2ccc(CC(=O)O)n2C)cc1 [Tolmetin (sodium salt hydrate)] | -2.25 | 2.51 | 13.8 | 1.94 | 7.94
O=C(c1ccc(OCCN2CCCCC2)cc1)c1c(-c2ccc(O)cc2)sc2cc(O)ccc12 [Raloxifene (hydrochloride)] | 22 | -0.808 | -9.71 | 2.6 | 1.59
CN1CCc2cccc3c2[C@H]1Cc1ccc(O)c(O)c1-3 [(-)-Apomorphine (hydrochloride hydrate)] | 19.8 | -2.6 | -20.1 | -5.47 | -13
O=C(O)c1cn(C2CC2)c2cc(N3CCNCC3)c(F)cc2c1=O [Ciprofloxacin (hydrochloride)] | 5.21 | -3.39 | 16.5 | 2.26 | 2.77
CC(CN(C)C)CN1c2ccccc2CCc2ccccc21 (stereo not given) [Trimipramine (maleate)] | 12.5 | -3.72 | -0.632 | -5.79 | 0.935
CC(C)[C@H](N)C(=O)OCCOCn1cnc2c(=O)[nH]c(N)nc21 [L-Valacyclovir (hydrochloride)] | 6.67 | 6.55 | 5.61 | -8.71 | -5.74
CCCNC(C)C(=O)Nc1c(C)csc1C(=O)OC (stereo not given) [Articaine (hydrochloride)] | 2.22 | -2.43 | 5.22 | 0.219 | -0.0299
N=C(N)NCCCC[C@@H]1NC(=O)CCSSC[C@@H](C(N)=O)NC(=O)[C@@H]2CCCN2C(=O)[C@H](Cc2c[nH]c3ccccc23)NC(=O)[C@H](CC(=O)O)NC(=O)CNC1=O [Eptifibatide] | 10.9 | 3.19 | 5.64 | -3.64 | 2.85
CCCCc1ncc(/C=C(\Cc2cccs2)C(=O)O)n1Cc1ccc(C(=O)O)cc1 [Eprosartan (mesylate)] | 7.16 | -7.77 | -8.19 | -4.96 | 5.89
CC(C)(C#N)c1cc(Cn2cncn2)cc(C(C)(C)C#N)c1 [Anastrozole] | 1.93 | -2.98 | -4.84 | -5.36 | 7.09
CO[C@H]1/C=C/O[C@@]2(C)Oc3c(C)c(O)c4c(O)c(c5c(nc6cc(C)ccn65)c4c3C2=O)NC(=O)/C(C)=C\C=C\[C@H](C)[C@H](O)[C@@H](C)[C@@H](O)[C@@H](C)[C@H](OC(C)=O)[C@@H]1C [Rifaximin] | -5.63 | -5.31 | 13.2 | 0.472 | 0.85
COc1cc2nc(N3CCN(C(=O)C4COc5ccccc5O4)CC3)nc(N)c2cc1OC (stereo not given) [Doxazosin (mesylate)] | 25 | 8.69 | 7.65 | -8.22 | -5.73
CCC1=C[C@@H]2CN(C1)Cc1c([nH]c3ccccc13)[C@@](C(=O)OC)(c1cc3c(cc1OC)N(C)[C@H]1[C@@](O)(C(=O)OC)[C@H](OC(C)=O)[C@]4(CC)C=CCN5CC[C@]31[C@@H]54)C2 [Vinorelbine (tartrate)] | 11.6 | -5.75 | 3.25 | -2.19 | -4.51
COc1c(N2C[C@@H]3CCCN[C@@H]3C2)c(F)cc2c(=O)c(C(=O)O)cn(C3CC3)c12 [Moxifloxacin (hydrochloride)] | 22.9 | 4.54 | 5.78 | 3.51 | 3.81
C[N+]1(C)[C@@H]2C[C@@H](OC(=O)C(O)(c3cccs3)c3cccs3)C[C@H]1[C@@H]1O[C@@H]12 [Tiotropium (bromide)] | -0.664 | -4.87 | -7.11 | -4.6 | -6.76
C#C[C@]1(O)CC[C@H]2[C@@H]3CCC4=CC(=O)CC[C@@H]4[C@H]3C(=C)C[C@@]21CC [Etonogestrel] | 12.2 | -2.36 | 0.0241 | -5.37 | 10.4
CCN1CCN(C(=O)N[C@@H](C(=O)N[C@@H]2C(=O)N3[C@@H]2SC(C)(C)[C@@H]3C(=O)O)c2ccccc2)C(=O)C1=O [Piperacillin (sodium salt)] | 2.92 | 2.6 | 14.2 | -3.02 | 5.57
C[N+]1(C)[C@@H]2CC[C@H]1C[C@@H](OC(=O)C(O)c1ccccc1)C2 (stereo not given in full) [Methylhomatropine (bromide)] | 5.63 | 0.325 | 2.46 | 1.2 | -3.01

From the supplement of paper PMC10515830
